Assay outcomes from PubChem BioAssay.
PfHsp90 set2: inhibits growth of yeast expressing Plasmodium falciparum Hsp90 | S. cerevisiae expressing PfHsp90, BacTiter-Glo ATP, 48 h; yeast lacking PDR1 and PDR3 efflux regulators | inhibition, % at 9.4 µM | 310,000 compounds, 0.32% hits | AID 504621;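 active = every replicate shows inhibition above about 80%, whatever the replicate mean, limit read from the data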
TIM10 inh: inhibits growth of TIM10 yeast strain; S. cerevisiae TIM10 strain growth, BacTiter-Glo luminescence, 24 h; inhibition, % at 10 µM; 330,000 compounds, 1.4% hits; AID 463195;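 active = inhibition of 40% or more at the single tested concentration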;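 also: wild-type TIM10 isogenic control strain grown at permissive 25 °C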
tim23-1 inh: inhibits growth of tim23-1 mutant yeast; S. cerevisiae tim23-1 growth, BacTiter-Glo luminescence, 24 h; inhibition, % at 20 µM; 330,000 compounds, 1.3% hits;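 active = growth inhibition of the mutant yeast at or above 50%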;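 also: temperature-sensitive mutant grown at 25 °C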
tim10-1 inh: tim10-1 yeast growth inhibition; S. cerevisiae tim10-1 ts strain growth, BacTiter-Glo, 24 h; inhibition, % at 20 µM; 330,000 compounds, 2.2% hits; AID 463190;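 active = inhibition of at least 40%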;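 also: mutant grown at 25 °C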
Rce1 inhib: inhibitors of yeast Ras-converting enzyme. yeast membranes, quenched prenylated peptide cleavage fluorescence. Q03530. 290,000 compounds, 0.27% hits. calls only;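 active = fall in fluorescence gain of 50% or more versus controls, with final raw signal at or below 3038400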
Target sequence (Q03530 whole entry, looked up): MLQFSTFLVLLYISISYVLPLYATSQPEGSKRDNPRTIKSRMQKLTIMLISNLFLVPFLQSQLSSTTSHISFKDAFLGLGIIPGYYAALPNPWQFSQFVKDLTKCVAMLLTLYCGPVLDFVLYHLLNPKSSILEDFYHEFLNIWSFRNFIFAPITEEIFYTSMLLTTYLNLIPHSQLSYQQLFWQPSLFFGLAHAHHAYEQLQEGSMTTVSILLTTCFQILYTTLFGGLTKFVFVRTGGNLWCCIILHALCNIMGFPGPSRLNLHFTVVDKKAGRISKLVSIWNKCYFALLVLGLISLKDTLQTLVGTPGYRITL
tim10-1 confirm: confirmation of tim10-1 mutant yeast growth inhibitors | shares compounds with tim10-1 inh | inhibition, % at 20 µM | S. cerevisiae tim10-1 ts strain growth, BacTiter-Glo, 24 h | 7,400 compounds, 56% hits | AID 463213;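 active = inhibition of yeast growth at or above a set limit in either of two repeat tests at 20 µM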;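 also: tim10-1 mutant grown at permissive 25 °C to find synthetic lethal compounds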
Numbers stand for hits; n = inactive; u = inconclusive; x = no result given. This is a sample that favours compounds with a hit; in the whole collection about 3.7% have one here.

SMILES	PfHsp90 set2	TIM10 inh	tim23-1 inh	tim10-1 inh	Rce1 inhib	tim10-1 confirm
N#CCC(CNc1ncc(C(F)(F)F)cc1Cl)OC(=O)c1cccc(C(F)(F)F)c1 (configuration not stated)	n	n	n	41.6	n	n
CC(C)c1nc(SCC(=O)NC2CCCC2)c2c(=O)n(C)c(=O)n(C)c2n1	n	n	n	n	n	x
CN1CCN(C2Cc3ccccc3Sc3ccc(Cl)cc32)CC1 (configuration not stated)	n	n	n	52	x	36
CN(/N=C/c1ccc([N+](=O)[O-])o1)c1ccccc1	n	n	n	52	n	41
CCCCn1c(N)c(N(CC(C)C)C(=O)C2CC(=O)N(c3ccc(C)cc3)C2)c(=O)[nH]c1=O (configuration not stated)	n	n	n	n	n	x
O=C(Cc1cccs1)Nc1nc(-c2ccc(F)c(F)c2)cs1	n	n	n	n	n	x
O=C1C(Cl)=C(N2CCN(Cc3ccccc3)CC2)C(=O)N1Cc1ccccc1	n	n	n	44	n	n
CC(C)N(Cc1ccccc1)C(=S)NC1CCCCC1	n	n	n	51	n	n
O=C(NC1CCCCC1)c1ccc(-c2cccc([N+](=O)[O-])c2)o1	n	n	n	41.1	n	n
O=C(N/C(=C/c1ccc(Br)cc1)C(=O)N1CCCC1)c1cccs1	n	n	n	46.0	n	n
Fc1ccc(-c2nn3c(C4COc5ccccc5O4)nnc3s2)cc1 (configuration not stated)	n	n	n	47	n	43
CCCCCCn1c(=O)c(Cc2ccccc2)c(O)c2ccccc21	n	n	n	n	n	x
CC(=NC1CCCCC1)C1=C(O)c2ccccc2C1=O	n	n	n	41	n	n
Cc1cc(C)c(NC(=O)CNC(=O)COC(=O)Cc2ccccc2C)c(C)c1	n	n	n	n	x	x
O=c1c2ccccc2oc2cc(NCCCN3CCOCC3)ccc12	x	n	n	41	u	n
COc1ccc(C/C(N)=N/n2cnnc2)cc1Cl	n	n	n	n	n	x
CC(=NNC(=S)N1CCCCC1)c1cccc(C)n1	n	x	x	x	x	x
COc1ccc(C(=O)N/N=C/c2sc(N3CCOCC3)nc2-c2ccccc2)cc1OC	n	n	n	n	n	x
Oc1cccc2ccc(/C=C/c3c(F)cccc3Cl)nc12	n	n	n	n	n	x
CCCSc1ccc([C@H]2N[C@@](C)(C(=O)OC)[C@H]3C(=O)N(C)C(=O)[C@@H]23)cc1	n	n	n	n	n	x
Cc1nc(Nc2ccc(Cl)cc2Cl)sc1C(=O)Nc1ccccc1	n	n	n	47.5	n	31.1
COc1ccc2nc(NCc3ccccc3)[nH]c2c1	n	n	n	n	n	x
COc1ccc(/C(N)=N/OC(=O)Cc2ccccc2OC)cc1	n	n	n	49	n	32
S=C(NCC1CCCO1)N1CCN(c2nc(-c3ccccc3)cs2)CC1 (configuration not stated)	n	n	n	53	n	n
C=CCn1c(O)c(C2=c3ccccc3=NC2=O)s/c1=N/c1nccs1	n	n	n	n	n	x
SMILES	PfHsp90 set2	TIM10 inh	tim23-1 inh	tim10-1 inh	Rce1 inhib	tim10-1 confirm
CCOC(=O)CC(=O)CSc1nc2sc(C)cc2c(=O)n1Cc1ccco1	n	n	n	45	n	n
CCOC(=O)N1CCC(n2c(SCC(=O)NCc3ccccc3)nc3ccccc3c2=O)CC1	n	n	n	43	n	n
Cc1ccc2c(c1)C(=O)C(=O)N2Cc1ccc(Cl)cc1	n	n	n	n	x	x
CC(C)NC(=O)c1ccc2c3n(nc2c1)-c1ccccc1CO3	n	n	n	n	n	x
O=C1C=C(/C=C/C2C=CC=CC2)C[C@@H](c2ccc(Cl)cc2)C1 (some centres not stated)	n	n	n	n	x	x
S=c1[nH]c(-c2ccccc2)cn1/N=C/c1ccccc1Br	n	n	n	42	n	n
CC1(C)OC(=O)N(c2ccccc2)C12C=Cc1c(ccc3ccccc13)O2 (configuration not stated)	n	n	n	43	n	n
CC(C)(O)C#Cc1ccc(C(=O)N2CCN(c3ccc(Cl)cc3)CC2)cc1	n	n	n	49	n	40
COc1ccc(/C=C(\NC(=O)c2ccc(C)cc2)C(=O)N2CCCCC2)cc1	n	n	n	n	n	x
O=C(CSc1nncn1-c1ccccc1F)NC1CCCCC1	n	n	n	n	x	x
O=C1/C(=C\c2ccc(O)cc2)SC(=S)N1/N=C/c1ccc(O)cc1	n	n	n	41	n	39
CCOC(=O)C1NN=C(C(=O)c2ccccc2)C1c1ccc(Cl)cc1 (configuration not stated)	n	n	n	43	n	n
CC1=NOC(=O)/C1=C\c1ccc(-c2ccc(Br)cc2C(=O)O)o1	n	n	n	n	n	x
CN(C)c1nc(OCCNC(=O)Nc2ccccc2)nc(N2CCCCC2)n1	n	n	n	40.1	n	n
CC(=O)Nc1ccc(Nc2nc(-c3ccccc3)nc3ccccc23)cc1	n	n	n	48	n	34
CCc1ccc(NC(=S)N2CCC(NC(=O)c3ccccc3)CC2)cc1	n	n	n	n	n	x
Cc1cc(C)c(C(=O)/C=C/C=C/c2ccccc2)c(=O)[nH]1	n	n	n	n	n	x
O=C(/C=C/c1ccc([N+](=O)[O-])cc1)OCC(=O)N1CCCC1	n	n	n	n	x	x
CC1=C(/C=C/C(C)=C/C=C/C(C)=C/CO)C(C)(C)CCC1	n	n	n	44	n	n
Cn1cc(C(C[N+](=O)[O-])c2ccccc2)c2ccccc21 (configuration not stated)	n	n	n	40.4	n	48.9
CSC(=NC1CCCCC1)NS(=O)(=O)c1ccccc1	n	n	n	n	n	x
COc1ccc(C(=O)NC(=S)Nc2cccc3cc(O)ccc23)cc1OC	n	n	n	n	n	x
O=S(=O)(c1ccc2c(c1)OCCO2)N1CCC(O)(c2ccc(Cl)cc2)CC1	n	n	n	49	n	36
OC(CNCCc1ccc(C(F)(F)F)cc1)COc1ccc2ccccc2c1 (configuration not stated)	n	n	n	48	x	n
Cc1ccc(C)c(S(=O)(=O)N(C(=O)c2ccncc2)c2ccc(OC(=O)c3ccncc3)cc2)c1	n	n	n	n	n	x
Cn1c(N)c(C(=O)COC(=O)Cc2ccc(Cl)cc2Cl)c(=O)n(C)c1=O	n	n	n	n	x	x
Cc1nc2ccc(Cl)cc2[nH]1	n	x	x	x	x	x
CCOC(=O)C1CCN(C2CC(=O)N(c3ccc(OCC)cc3)C2=O)CC1 (configuration not stated)	n	n	n	n	n	x
Cc1cc(/C=C\c2ccc3cc(N(C)C)ccc3[n+]2C)c(C)n1-c1ccccc1	108.1	n	n	70.4	x	50.5
